High-throughput results from PubChem.
HepG2 viability = qHTS for Inhibitors of TGF-b: Cytotox Counterscreen | HepG2 CAGA-GFP viability, ATP luminescence, 18 h | Potency, µM (highest dose often 46.1 µM), for inactives: at the top dose activity change, negative = cytotoxicity, actives largely listed as cytotoxic | hit rate 0.76% among 410,000; note: potency is the fitted concentration of half-maximal effect
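HepG2 CAGA-GFP cells (1000/well, DMEM with 1% FBS) received compound, then TGF-beta at 500 pg/mL final, and were incubated 18 hours at 37 degrees C. Viability was read by CellTiter-Glo luminescence. Media-only wells were set as complete cell-killing and DMSO as no toxicity.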
ATXN2 expr inh = Primary qHTS for Inhibitors of ATXN expression; HEK-293 ATXN2-luciferase reporter, luminescence, 24 h; Potency, µM (highest dose often 57 µM), without a hit: top-dose activity change, negative = inhibition, usual class: inhibitors; hit rate 0.72% among 360,000; note: potency is the fitted concentration of half-maximal effect; % is set by controls: 0 for no effect and ±100 for the full control effect; nearly all actives have a fitted effect of over 55% in size
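ATXN2-luciferase reporter cells (luciferase flanked by upstream and downstream ATXN2 gene portions) were treated 24 h at 37 °C with compounds at up to 57 uM. SteadyGlo luminescence gave expression; GF-AFC fluorescence gave viability.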
TGFb SMAD3 inh = qHTS for Inhibitors of TGF-b; HepG2 CAGA-GFP TGF-b/SMAD3 reporter, GFP fluorescence, 18 h; TGF-beta stimulated, 500 pg/mL final; Potency, µM (highest dose often 46.1 µM), inactives show top-dose activity, negative = inhibition, usual class: inhibitors; hit rate 1.2% among 410,000; note: potency is the fitted concentration of half-maximal effect; % is set by controls: 0 for no effect and ±100 for the full control effect; nearly all actives have a fitted effect of over 65% in size
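Inhibition of TGF-beta-driven CAGA-GFP reporter expression in HEPG2 cells is measured by cellular GFP fluorescence after 18 h stimulation with 500 pg/mL recombinant TGF-beta in 1% FBS medium at 37 degrees C.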
D3 ag = qHTS of D3 Dopamine Receptor Agonist: qHTS; hit rate 0.58% among 410,000; max activation, %; D3R DiscoveRx beta-arrestin cells, luminescence, 90 min; D(3) dopamine receptor (Homo sapiens), P35462; in the data active = max activation above about 30%; note: 0% is about no effect
Target sequence (P35462 whole entry, looked up): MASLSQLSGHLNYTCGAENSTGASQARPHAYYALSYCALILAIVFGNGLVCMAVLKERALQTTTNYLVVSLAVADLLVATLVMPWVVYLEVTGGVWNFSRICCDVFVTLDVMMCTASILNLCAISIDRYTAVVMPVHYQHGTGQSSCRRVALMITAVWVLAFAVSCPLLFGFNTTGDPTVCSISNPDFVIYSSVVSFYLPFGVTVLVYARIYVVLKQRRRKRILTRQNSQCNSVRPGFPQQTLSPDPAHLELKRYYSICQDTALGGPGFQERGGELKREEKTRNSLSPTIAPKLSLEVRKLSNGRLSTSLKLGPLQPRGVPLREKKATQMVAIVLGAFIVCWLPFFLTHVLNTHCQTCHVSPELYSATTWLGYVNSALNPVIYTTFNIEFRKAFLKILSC
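Agonist-mode cell screen: cells plated at 1500/well and incubated overnight at 37 °C, then exposed to library compounds for 90 min at 37 °C. Detection reagent was added for 30–60 min at room temperature, and luminescence was read.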
S2 tox = Viability Counterscreen for Primary qHTS for Inhibitors of ATXN expression. S2 cells (HEK-293 line with an ATXN2-luciferase reporter) viability, CellTiter-Fluor protease fluorescence, 24 h. Potency, µM (doses to about 56.7 µM), actives largely listed as cytotoxic. hit rate 0.49% among 400,000. AID 651635, 2014; note: potency is the fitted concentration of half-maximal effect; nearly all actives have a fitted effect of over 40% in size
D3 antag = qHTS of D3 Dopamine Receptor Antagonist: qHTS; D3R cells, DiscoveRx beta-arrestin luminescence, antagonist mode; active compounds read low; hit rate 2.5% among 360,000; max response, negative = inhibition, %; in the data active = max response below about -50%; inconclusive = no clear call, values can overlap the other calls; note: % is set by controls: 0 for no effect and ±100 for the full control effect
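Cells expressing the human receptor were seeded at 1500 cells/well, incubated overnight at 37 degrees C in 5% CO2, then exposed to library compounds with dopamine controls for 90 minutes at 37 degrees C before luminescent detection.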
Starred values were filed as active, the others as inactive; i = inactive; ? = inconclusive; · = not tested or not shown. Shown are actives, neighbours in structure and some others; about 4.8% of the full set was active somewhere. Unless noted, calls come from the whole dose curve; as a rule, active = well fitted curve in the direction sought with a large enough effect; inconclusive = small, poorly fitted or top-dose-only effect, or another doubt; inactive = no such curve, though single readings can be large; an effect the other way counts as inactive or inconclusive.

SMILES	HepG2 viability	ATXN2 expr inh	TGFb SMAD3 inh	D3 ag	S2 tox	D3 antag
COCCCNCCCCOc1ccc(Br)cc1Cl	-24%	-24%	-13%	-8	i	0
COc1ccc(-c2cc(NC=O)c3ncc(-c4ccc(OC)c(OC)c4)n3c2)cc1OC	-17%	-13%	2%	13	i	0
Cc1nc2ccccc2nc1OCc1cccc(Cl)c1	-43%	-5%	11µM*	-2	i	-10
Cc1cnc(C(=O)Nc2cccc3cccnc23)cn1	-89%	?	2.8µM*	0	?	8
CN(Cc1ccccc1)C(=O)CSc1nc(-c2ccc(F)cc2)cc(C(F)(F)F)n1	-54%	-18%	-10%	-6	i	·
Cc1ccc(CN2CCC(NC(=O)c3ccccc3)CC2)cc1	-19%	-29%	-11%	-19	i	-96*
COc1ccc(OCc2ccc(-c3nc(C#N)c(NCc4ccccc4)o3)o2)cc1	-22%	-16%	?	2	i	·
O=C(NCC1Cc2cccc(-c3ncccn3)c2O1)c1cccc(-c2ccccc2F)c1 (stereo unspecified)	·	·	·	·	i	·
CCCOc1ccc(NC(=O)CC2C(=O)N(c3ccc(Cl)cc3)C(=O)N2CCc2ccncc2)cc1 (stereo unspecified)	-30%	·	?	-20	·	·
O=C(NCc1ccccc1C(F)(F)F)c1cccc2c1C(=O)c1ccc(N3CCC(N4CCCCC4)CC3)cc1S2(=O)=O	-41%	28µM*	-8%	6	?	12
CCN(CC)S(=O)(=O)c1ccc(NCc2ccccn2)nc1	2%	1%	-2%	-2	i	3
COc1ccccc1/C=C/c1cnccn1	5%	·	-14%	·	·	·
CN(CC(=O)NCc1ccccc1)S(=O)(=O)c1ccc2c(c1)CCC(=O)N2	-6%	-5%	-2%	1	i	9
Cc1ncc2c(c1CNC(=O)CN1CCCC1)CCN(C(=O)c1ccc(F)cc1F)C2	·	·	·	·	i	·
CCOC(=O)c1c(NC(C)=O)sc2c(O)c(CN3CCN(CC)CC3)ccc12	11µM*	14%	?	-25	?	3
CC(C)N(C(=O)[C@H]1C[C@H](CC(=O)NCc2ccco2)C(=O)N2CCc3c([nH]c4ccc(Cl)cc34)[C@]12C)C(C)C	-28%	-36%	11µM*	2	?	?
CC(C)CCn1c(-c2nonc2N)nc2ccccc21	-15%	-23%	-13%	1	i	-51*
O=C(c1ccc2c(c1)N(Cc1ccc(F)cc1)C(=O)c1ccccc1S2(=O)=O)N1CCN(Cc2ccccc2)CC1	-23%	-33%	3.5µM*	-9	i	·
CC(C)C[C@@H](CN)NC(=O)c1nc[nH]c1C(=O)N[C@@H](Cc1c[nH]c2ccccc12)C(=O)CNC[C@H](C)NC(=O)c1nc[nH]c1C(=O)N[C@@H](CC(=O)O)C(=O)O	-3%	4%	2%	-31	i	-53*
O=C(CN1CCN(S(=O)(=O)N2CCCCC2)CC1)Nc1ccc(Br)cc1	-33%	-26%	3%	4	i	2
O=C(/C=C/c1ccccc1)NC(=S)NNC(=O)c1cccnc1	-8%	-7%	14%	11	i	?
COc1ccc(Cn2c(O)c(C=Nc3ccc(O)cc3)c3ccccc3c2=O)cc1	-67%	?	-14%	-22	i	-78*
COc1cc(/C=C/CN2CCN(CCC(C)C)C(CCO)C2)ccc1O (stereo unspecified)	-7%	?	-2%	-14	i	1
Cc1cc(NC(=O)c2ccc3c(c2)OCCO3)no1	-24%	11µM*	-2%	2	i	15
O=C(Nc1ccc(OCC(F)(F)C(F)F)c(C(F)(F)F)c1)c1ccc(Cl)cc1	18µM*	?	?	-7	i	-1
COc1cccc(NCc2nnc(SC(C(=O)N(C)C)c3ccccc3)n2C2CCCCC2)c1 (stereo unspecified)	2%	·	0%	·	·	·
Oc1ccc(/C=N/n2c(-c3ccco3)csc2=Nc2cccnc2)c(O)c1	-24%	?	?	18	?	43
Clc1cccc(Cc2c(-c3ccco3)nc3ccc(Br)cn23)c1	-115%	?	13µM*	-2	·	-21
